According to PubChem BioAssay AID440 (NMMLSC, 2006):
Screen size: about 24,000 compounds; about 180 (0.75%) were called active. This excerpt belongs to a sample that is enriched for actives. Unmarked numbers belong to inactive results. No stated cut-off is given here; in the data, active means inhibition above about 30%; inconclusive means no clear call, values can overlap the other calls; inactive means below that.

molecular target: fMet-Leu-Phe receptor (Homo sapiens) (UniProt P21462); assay: human FPR ligands by binding competition, primary screen, cell-based, FPRL1 counter-screen, flow cytometry (AID 440); conditions: FPR-expressing cells, fluorescent ligand binding, stronger effect = higher value, concentration not given here;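 further: 0% = buffer wells and 100% = receptor blocker peptide wells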
Sequence (P21462 whole entry, looked up): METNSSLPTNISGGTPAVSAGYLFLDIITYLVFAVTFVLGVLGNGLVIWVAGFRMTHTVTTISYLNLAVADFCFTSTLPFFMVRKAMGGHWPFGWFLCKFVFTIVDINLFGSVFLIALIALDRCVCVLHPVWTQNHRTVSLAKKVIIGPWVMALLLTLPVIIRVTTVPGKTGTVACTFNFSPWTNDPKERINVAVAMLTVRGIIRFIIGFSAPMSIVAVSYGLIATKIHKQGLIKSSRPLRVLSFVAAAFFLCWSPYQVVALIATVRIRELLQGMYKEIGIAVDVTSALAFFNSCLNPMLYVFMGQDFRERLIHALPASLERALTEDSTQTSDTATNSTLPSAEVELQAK

In order of falling inhibition:
1. C=CCN(CC=C)C(=O)CN1C(=O)c2ccccc2C1=O  13.3%
2. CCOc1cc2c(cc1OCC)C(C(=O)O)C(c1ccc(OC)c(O)c1)N(C)C2=O (configuration not stated)  12.3%
3. CCOC(=O)N1CCN(C(=O)c2cc3c(-c4ccc(Cl)cc4)nn(C)c3s2)CC1  8.5%
4. O=C(Cn1nnc(-c2ccc(CN3CCOCC3)cc2)n1)NC1CCCCC1  5.2%
5. O=C1CCC(Cc2ccccc2)N1 (configuration not stated)  1.5%
6. Cc1c2cnn(-c3ccccc3)c(=O)c2c(C)n1CCCC(=O)N1CCN(C)CC1  1.2%
7. Cn1c(=O)n(C)c2cc(CNc3ccc(N4CCOCC4)c(C(=O)O)c3)ccc21  0.5%
8. CCOc1ccc(CC(=O)Nc2ccc(S(=O)(=O)Nc3cc(C)on3)cc2)cc1OCC  -0.6%
9. O=C(NCCc1ccc(Cl)cc1)C1CC(=O)N(C2CCCCC2)C1 (configuration not stated)  -0.9%
10. O=C(COC(=O)c1ccccc1C(=O)c1ccccc1)c1ccco1  -1%
11. Cn1c(C(=O)N2CCC(C(N)=O)CC2)cc2c(=O)n(C)c3ccccc3c21  -1%
12. CCOC(=O)c1ccc(CS(=O)c2ccc(Cl)cc2)o1 (configuration not stated)  -1.1%
13. Cc1cc(=O)n(C)c(=O)n1CCCNc1ccccc1  -1.3%
14. COc1ccc(C(=O)NC(=O)CSc2nnc(-c3ccco3)n2-c2ccccc2)cc1  -1.4%
15. CCCS(=O)(=O)N1CCC(C(=O)NCCCN(C)Cc2ccccc2)CC1  -2.3%
16. Cc1ccc(NC(=O)c2nc[nH]c2C(=O)N2CCCCC2)c(C(=O)c2ccccc2)c1  -3.6%
17. Cc1cc(C(=O)O)c(S(C)(=O)=O)s1  -3.8%
18. O=C(NCc1ccco1)C1CCCN(S(=O)(=O)c2cccc3nonc23)C1 (configuration not stated)  -5.3%
19. COCc1cc(C)nc(SCC(=O)Nc2cccc(C)c2)c1C#N  -8.6%
20. O=C(O)C1CCCCC1C(=O)Nc1ccc(Cl)cc1 (configuration not stated)  -10.1%
21. CC1CCN(c2oc(-c3ccccc3F)nc2C#N)CC1  -10.3%
22. Cc1cc(=O)oc(C)c1C(=O)NCc1ccc(F)cc1  -12.6%
